Experimental data published in PubChem BioAssay (NCI).
About 83,000 compounds went through this panel and 20% of them were active in at least one assay; those are over-represented in the sample as a whole.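 Negative percent growth values reflect cell death: -40 means 40% of the cells present at the start died, and -100 means all died.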 Active and inactive are the calls of the source. The calls were made as follows: active = growth percent below 10; inactive = the rest.

Each molecule was assayed on MDA-MB-468 breast (assay: NCI-60 one-dose screen, 48 h (100 = growth as untreated, 0 = no growth, -100 = all killed)). Conditions: 10 µM unless noted.
In the case of Cc1ccc(C)c(NC(=O)c2sc3c(=O)[nH]cnc3c2C)c1, the growth is reported as 67.2% (inactive).
Cc1cc(NS(=O)(=O)c2ccc(NC(=O)CSc3nc4ccccc4c(=O)n3-c3ccccc3)cc2)no1 was tested, and the growth was 91% (inactive).
COc1cc2c(c(OC)c1OC)C(=O)CC(c1cccc(C(=O)Nc3ccccc3Br)c1)O2 (stereo not given) was tested, and the growth was 79.1% (inactive).
With Cn1cc(-c2nc(N)nnc2-c2c[nH]c3ccc(Br)cc23)c2cc(F)ccc21 the growth was 75.5% (inactive).
In the case of Cc1cc2c(cc1[N+](=O)[O-])NC(CNC(C)C)CC2 (stereo not given), the growth is reported as 83.3% (inactive).
For O=C1CCC/C=C\C[C@H]2C=C(Cl)C(=O)/C2=C/C[C@H](CCCCC(F)(F)F)OC(=O)CCC/C=C\C[C@H]2C=C(Cl)C(=O)/C2=C/C[C@H](CCCCC(F)(F)F)O1, the growth was -72.2% [7.5 µM] (active).
With COc1cc2oc3cc(C)oc(=O)c3c2cc1OC the growth was 91% (inactive).
NNC(=O)c1ccc(C(=O)NN)cc1 was tested, and the growth was 102% (inactive).
Nc1nc2c(c3ncccc13)C(c1ccc(Cl)c(Cl)c1)Cc1ncccc1-2 (stereo not given) was tested, and the growth was -6.48% (active).
With c1c2c(cc3c1OCO3)Cc1cc3c(cc1Cc1cc4c(cc1C2)OCO4)OCO3 the growth was 106% (inactive).
Clc1nnc2c3ccccc3ccn12 was tested, and the growth was 101% (inactive).
In the case of O=c1c2cc(F)ccc2sc2c(N3CCNCC3)nc3ccc(F)cc3c12, the growth is reported as -59.9% (active).
In the case of CN1CCN(Cc2ccc(NC(=O)c3cncc(C#Cc4cnc5ccc(Cl)nn45)c3)cc2C(F)(F)F)CC1, the growth is reported as -20.1% (active).
With O=C(Nc1ccc(Cl)cc1)c1cc(NCc2cc(O)ccc2O)ccc1O the growth was 81.2% (inactive).
COc1ncc(-c2ccc3nccc(C#CCCCCC(=O)O)c3c2)cc1NS(=O)(=O)c1ccc(F)cc1F was tested, and the growth was -29.4% (active).
COc1ccc(C2NC(=O)C(C#N)c3c2sc2c(F)cccc32)c(OC)c1 (stereo not given) was tested, and the growth was 24.3% (inactive).
For COc1ccccc1/C(C)=N/NC(=O)CSc1nc2ccccc2c(=O)n1Cc1ccc(S(N)(=O)=O)cc1, the growth was 98.8% (inactive).
With Cc1nc2nc(C(F)(F)F)[nH]c2nc1C the growth was 102% (inactive).
With CC(=O)NC(C)(C)C(=O)N[C@@H](C)C(=O)NC(C)(C)C(=O)N[C@@H](C)C(=O)NC(C)(C)C(=O)N[C@@H](C)C(=O)N[C@@H](CCC(N)=O)C(=O)NC(C)(C)C(=O)N[C@H](C(=O)NC(C)(C)C(=O)NCC(=O)N[C@@H](CC(C)C)C(=O)NC(C)(C)C(=O)N1CCC[C@H]1C(=O)N[C@H](C(=O)NC(C)(C)C(=O)NC(C)(C)C(=O)N[C@@H](CCC(N)=O)C(=O)N[C@@H](CCC(N)=O)C(=O)N[C@H](CO)CC1CCCCC1)C(C)C)C(C)C the growth was 3.04% [5 µM] (active).
In the case of CCOC(=O)C/C(=N\Nc1cc(=O)[nH]c2ccc(C)cc12)C(=O)OCC, the growth is reported as 91.1% (inactive).
With Oc1ccc(CCC2CCNc3ccccc32)cc1 (stereo not given) the growth was 46.8% (inactive).
In the case of CCn1c(CSc2nc3ccccc3c(=O)n2CCc2ccccc2)n[nH]c1=S, the growth is reported as 85.6% (inactive).
CC[n+]1c(/C=C/C=C2\N(C)c3ccccc3C2(C)C)sc2ccccc21 was tested, and the growth was -12.3% (active).
With COc1ccc(C2C(C#N)=C(N)Oc3n[nH]c(-c4cccs4)c32)cc1I (stereo not given) the growth was 86.8% (inactive).
CC(=O)Nc1nc(C(=O)N2N=C(C)/C(=C/c3ccc(Cl)cc3)C2=O)cs1 was tested, and the growth was 103% (inactive).
In the case of CCN1CCN(Cc2ccc(C(=O)Nc3ccc(C)c(Oc4ccc(-c5[nH]nc6ncnc(N)c56)cc4)c3)cc2C(F)(F)F)CC1, the growth is reported as 118% (inactive).
For COc1ccc2c(c1)CC[C@H](O)/C2=C/c1cc(OC)c(OC)c(OC)c1, the growth was 17.6% (inactive).
In the case of CCOC(=O)C(C)(C#N)C1C=CCCC1 (stereo not given), the growth is reported as 75.6% (inactive).
With COc1ccc(C2SC(C)C(=O)N2CCc2cccs2)cc1OC (stereo not given) the growth was 48.1% (inactive).
CCCCC(=O)Nc1nc2ccc(SCCC)cc2s1 was tested, and the growth was 20% (inactive).
With CN(CCCNC(=O)CCOCCOCCOCCNC(=O)Cc1ccc2ccc3cccc4ccc1c2c34)CCCNc1cc(-c2ccc3ccccc3c2)nc2ccccc12 the growth was -92.2% (active).
COc1cc(-c2csc(NC(=O)Nc3cccc(C(F)(F)F)c3)n2)cc(OC)c1OC was tested, and the growth was 19.3% (inactive).
C=C1C(=O)O[C@H]2[C@H]1CC/C(COC(=O)CCCCCC(=O)OC/C1=C/CC[C@@]3(C)O[C@H]3[C@H]3OC(=O)C(=C)[C@@H]3CC1)=C\CC[C@@]1(C)O[C@@H]21 was tested, and the growth was -33.4% (active).
For N=c1nc(N2CCCCC2)cc(N)n1O, the growth was 97.1% (inactive).
In the case of O=C1c2cccc3cccc(c23)C(=O)N1N1C(=O)c2cccc3c(NC4CCCCC4)ccc(c23)C1=O, the growth is reported as 100% (inactive).
In the case of NCCCNc1nc2ccccc2c2c(=O)c3cc(OC(F)(F)F)ccc3sc12, the growth is reported as -69.8% (active).
For O=C1/C(=C/c2ccccc2O)CC/C1=C\c1ccccc1O, the growth was 34.3% (inactive).
With Cc1nnc(-c2ccc3c(c2)nc(/C=C/c2ccccc2)n3C2CCCCC2)o1 the growth was 91.3% (inactive).
In the case of Oc1c(C(Nc2ccccn2)c2cccc(Oc3ccccc3)c2)ccc2cccnc12 (stereo not given), the growth is reported as -79.2% (active).
CCOC(=O)COc1ccc2c(c1)O/C(=C\c1ccc(O)cc1)C2=O was tested, and the growth was 91.9% (inactive).
